Twelve molecules from PubChem BioAssay (Tox21) can be followed below.

A short description of assay [1]: Caspase-3/7 induction in HepG2 cells by small molecules, qHTS assay (AID 1346978). Further: nearly all actives have a fitted effect of over 15% in size. The gist of the method:
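Wild-type HepG2 cells, 2,000/well, settled 5 hr at 37 C and 5% CO2, then compound-treated for 17 hr; caspase-3/7 activity read by luminescent Caspase-Glo 3/7 after 30 min at room temperature.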

Assay [2] in a line: Caspase-3/7 induction in CHO-K1 cells by small molecules, qHTS cell viability counter screen (AID 1346979). Further: nearly all actives have a fitted effect of over 35% in size. Further: potency means the concentration at half of the fitted maximal effect. The gist of the method: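 CellTiter-Fluor viability check, qHTS format: wild-type CHO-K1, 16hr compound treatment, 1hr reagent incubation, fluorescence read.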
A general note: qHTS replaces the single test concentration by a dilution series.

The nature of assay [3]: Caspase-3/7 induction in HepG2 cells by small molecules, qHTS cell viability counter screen (AID 1346981). Further: series mostly up to about 92 µM; nearly all actives have a fitted effect of over 30% in size. The gist of the method: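 Fluorescence read-out of live-cell protease activity (CellTiter-Fluor) after 1 hr with reagent. This was measured in the same wells as the caspase-3/7 luminescence, on HepG2 cells exposed to DMSO-dissolved compounds for 16 hr at 37 C.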
Assay [4] addresses Cytochrome P450 2D6 (Homo sapiens) (UniProt P10635). Kind of assay: Cytochrome P450 Family 2 Subfamily D Member 6 (CYP2D6) small molecule antagonists: luciferase reporter qHTS assay (AID 1671196). Further: nearly all actives have a fitted effect of over 50% in size. Further: potency means the concentration at half of the fitted maximal effect. The gist of the method:
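Luminogenic proluciferin substrate, CYP2D6 enzyme; 10 min RT preincubation with compound, NADPH regeneration system added, 1 h RT. Stop/detection reagent, 20 min RT, luminescence read (RLU). Signal proportional to CYP activity.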
In general terms: Reporter assays use an easily measured gene product as a stand-in for the process of interest.

Assay [5] deals with Cytochrome P450 2C19 (Homo sapiens) (UniProt P33261). The assay can be described thus: Cytochrome P450 Family 2 Subfamily C Member 19 (CYP2C19) small molecule antagonists: luciferase reporter qHTS assay (AID 1671197). Further: nearly all actives have a fitted effect of over 65% in size. Further: potency means the concentration at half of the fitted maximal effect. The gist of the method: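 First, compounds are pinned into enzyme-substrate mix and held 10 min at room temperature. Second, NADPH regeneration solution is added and plates incubate 1 h at 37C. Third, detection reagent is added and luminescence read after 20 min.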
Sequence of Cytochrome P450 2C19 (Homo sapiens) (P33261 whole entry, looked up): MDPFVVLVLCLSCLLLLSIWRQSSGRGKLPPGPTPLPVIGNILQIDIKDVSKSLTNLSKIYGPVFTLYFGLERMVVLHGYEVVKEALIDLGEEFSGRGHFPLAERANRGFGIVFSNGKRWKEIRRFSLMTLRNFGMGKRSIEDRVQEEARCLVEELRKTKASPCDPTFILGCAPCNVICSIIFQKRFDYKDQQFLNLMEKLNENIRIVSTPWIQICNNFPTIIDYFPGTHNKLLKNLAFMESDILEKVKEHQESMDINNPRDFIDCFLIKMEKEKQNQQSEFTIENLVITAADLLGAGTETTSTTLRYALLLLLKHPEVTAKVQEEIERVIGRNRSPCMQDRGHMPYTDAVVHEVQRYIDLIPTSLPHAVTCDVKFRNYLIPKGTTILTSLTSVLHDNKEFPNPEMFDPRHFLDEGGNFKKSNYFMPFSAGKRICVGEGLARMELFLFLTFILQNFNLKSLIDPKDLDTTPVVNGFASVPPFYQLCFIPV

In assay [6] the target is Cytochrome P450 1A2 (Homo sapiens) (UniProt P05177). The assay can be described thus: Cytochrome P450 Family 1 Subfamily A Member 2 (CYP1A2) small molecule antagonists: luciferase reporter qHTS assay (AID 1671199). Further: nearly all actives have a fitted effect of over 50% in size. Further: potency means the concentration at half of the fitted maximal effect. The gist of the method: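 Luminescence readout (relative luminescence units) after luciferin detection reagent, 20 min RT. Preceded by 1 h room-temperature CYP1A2 reaction with NADPH regeneration solution following 10 min compound preincubation with enzyme and proluciferin substrate. Furafylline positive control.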
Sequence of Cytochrome P450 1A2 (Homo sapiens) (P05177 whole entry, looked up): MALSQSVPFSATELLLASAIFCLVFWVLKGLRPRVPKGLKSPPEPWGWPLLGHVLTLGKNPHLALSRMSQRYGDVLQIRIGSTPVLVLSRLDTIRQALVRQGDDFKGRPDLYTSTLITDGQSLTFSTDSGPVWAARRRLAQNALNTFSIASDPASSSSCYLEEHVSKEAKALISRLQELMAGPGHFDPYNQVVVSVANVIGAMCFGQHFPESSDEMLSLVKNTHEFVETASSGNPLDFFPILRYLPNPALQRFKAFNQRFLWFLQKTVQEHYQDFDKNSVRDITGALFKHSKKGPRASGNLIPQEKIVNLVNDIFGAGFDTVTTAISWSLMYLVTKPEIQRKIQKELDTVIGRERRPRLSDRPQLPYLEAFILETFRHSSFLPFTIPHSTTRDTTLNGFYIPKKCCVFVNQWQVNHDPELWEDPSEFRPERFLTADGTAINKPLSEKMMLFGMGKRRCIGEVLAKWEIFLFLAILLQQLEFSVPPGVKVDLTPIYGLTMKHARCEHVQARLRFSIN

The target in assay [7] is Nuclear receptor subfamily 1 group I member 2 (Homo sapiens) (UniProt O75469). The assay can be described thus: Human pregnane X receptor (PXR) small molecule agonists, qHTS assay (AID 1346982). Further: nearly all actives have a fitted effect of over 35% in size. The gist of the method:
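HepG2 PXR-Luc reporter line, 5% charcoal-stripped FBS; 5 hr pre-incubation, compound (DMSO) 24 hr at 37 C/5% CO2; ONE-Glo 30 min RT; luminescence read-out.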

Assay [8] addresses Cytochrome P450 2C9 (Homo sapiens) (UniProt P11712). The assay can be described thus: Cytochrome P450 Family 2 Subfamily C Member 9 (CYP2C9) small molecule antagonists: luciferase reporter qHTS assay (AID 1671198). Further: nearly all actives have a fitted effect of over 50% in size. Further: potency means the concentration at half of the fitted maximal effect. The gist of the method:
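P450-Glo proluciferin substrate with CYP2C9 enzyme; 10 min RT preincubation, then NADPH regeneration 1 h at 37C; luciferin detection reagent 20 min RT, luminescence in relative luminescence units.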

For assay [9], the target named is Voltage-gated inwardly rectifying potassium channel KCNH2 (Homo sapiens) (UniProt Q12809). Kind of assay: Human Ether-a-go-go-Related Gene (hERG) channel small molecule antagonists: fluorescence cell-based qHTS assay (AID 1671200).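 Further: hERG-expressing U2OS cells given a thallium stimulus after FluxOR II dye loading; series mostly up to about 77 µM; nearly all actives have a fitted effect of over 50% in size.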 The gist of the method:
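Kinetic two-minute fluorescence traces, sampled at 1 s, were collected following thallium stimulus of U2OS cells (1000 per well) that had been cultured overnight at 37 C and loaded with FluxOR II.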
(Block of hERG is tested as a sign of cardiac risk.)

The target of assay [10] is Cytochrome P450 3A4 (Homo sapiens) (UniProt P08684). Kind of assay: Cytochrome P450 Family 3 Subfamily A Member 4 (CYP3A4) small molecule antagonists: luciferase reporter qHTS assay (AID 1671201). Further: nearly all actives have a fitted effect of over 50% in size. Further: potency means the concentration at half of the fitted maximal effect. The gist of the method:
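Proluciferin-to-luciferin conversion by CYP3A4, NADPH-regenerated, 1 h RT; luminescence read as RLU. Ketoconazole as control.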

A short description of assay [11]: Caspase-3/7 induction in CHO-K1 cells by small molecules, qHTS assay (AID 1346980). Further: nearly all actives have a fitted effect of over 15% in size. The gist of the method:
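Wild-type CHO-K1 cells exposed to compounds for 17hr at 37 C, 5% CO2. Caspase-3/7 activity then measured by Caspase-Glo 3/7 luminescence after 30min at room temperature.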

Assay [12] addresses Nuclear receptor subfamily 1 group I member 2 (Rattus norvegicus) (UniProt Q9R1A7). The assay can be described thus: Rat pregnane X receptor (rPXR) activation by small molecules, qHTS assay (AID 1346983). Further: nearly all actives have a fitted effect of over 20% in size. The note with it: rPXR luciferase reporter cells, One-Glo luminescence, 24 h; max activation: active compounds read high. The gist of the method: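 Cell-based rPXR activation assay: rPXR cells, 2,000 per well, rested 5hr at 37 C, then exposed to compounds in DMSO for 24 hr at 37 C. Luciferase activity read by One-Glo luminescence after 30 min at room temperature.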

The target in assay [13] is Nuclear receptor subfamily 1 group I member 2 (Homo sapiens) (UniProt O75469). The assay can be described thus: CYP3A4 induction through human pregnane X receptor (PXR) by small molecules, qHTS assay (AID 1346984). Further: nearly all actives have a fitted effect of over 40% in size. The gist of the method:
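HepG2-derived DPX-2 line carrying PXR plus a CYP3A4-promoter luciferase reporter; cells plated 5 hr, compound-exposed 24 hr at 37C. CYP3A4 activity probed with 3uM (final) Luciferin-IPA for 3hr, then luciferase read after One-Glo.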

Assay [14] has the same target. Kind of assay: Human pregnane X receptor (PXR) activation by small molecules, qHTS assay (AID 1346985). Further: nearly all actives have a fitted effect of over 40% in size. The gist of the method:
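DPX-2 cells (HepG2 co-transfected with a PXR response element and a CYP3A4-promoter luciferase construct) were seeded at 2,000 per well, rested 5 hr at 37C, then exposed to DMSO-dissolved compounds for 24 hr. Activation was read as luciferase luminescence.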

Molecules are shown by their SMILES. A number with no mark means an inactive call. Results filed as inconclusive are left out. Calls of active or inactive are those of the source. The call rests on the fitted dose curve; in most records, active means well fitted curve in the direction sought with a large enough effect in the repeat runs; inconclusive means weak or mixed curves; inactive means no such curve, though single readings can be large; an effect the other way counts as inactive or inconclusive.
On the % scale 0 is the no-effect control and ±100 the full control effect.

Sequence of Cytochrome P450 2C9 (Homo sapiens) (P11712 whole entry, looked up): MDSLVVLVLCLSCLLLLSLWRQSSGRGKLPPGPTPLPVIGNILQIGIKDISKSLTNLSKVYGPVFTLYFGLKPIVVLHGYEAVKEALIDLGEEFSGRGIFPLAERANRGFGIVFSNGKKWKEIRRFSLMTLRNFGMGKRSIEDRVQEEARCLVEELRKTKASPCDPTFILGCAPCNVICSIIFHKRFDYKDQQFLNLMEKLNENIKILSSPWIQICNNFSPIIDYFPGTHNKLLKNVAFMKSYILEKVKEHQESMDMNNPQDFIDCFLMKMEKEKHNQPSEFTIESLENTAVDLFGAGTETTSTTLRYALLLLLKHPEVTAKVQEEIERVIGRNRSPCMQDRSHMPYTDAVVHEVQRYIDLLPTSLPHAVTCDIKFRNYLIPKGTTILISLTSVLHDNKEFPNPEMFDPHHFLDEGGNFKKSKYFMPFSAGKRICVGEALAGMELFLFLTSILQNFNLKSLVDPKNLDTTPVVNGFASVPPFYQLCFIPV
Sequence of Voltage-gated inwardly rectifying potassium channel KCNH2 (Homo sapiens) (Q12809 whole entry, looked up): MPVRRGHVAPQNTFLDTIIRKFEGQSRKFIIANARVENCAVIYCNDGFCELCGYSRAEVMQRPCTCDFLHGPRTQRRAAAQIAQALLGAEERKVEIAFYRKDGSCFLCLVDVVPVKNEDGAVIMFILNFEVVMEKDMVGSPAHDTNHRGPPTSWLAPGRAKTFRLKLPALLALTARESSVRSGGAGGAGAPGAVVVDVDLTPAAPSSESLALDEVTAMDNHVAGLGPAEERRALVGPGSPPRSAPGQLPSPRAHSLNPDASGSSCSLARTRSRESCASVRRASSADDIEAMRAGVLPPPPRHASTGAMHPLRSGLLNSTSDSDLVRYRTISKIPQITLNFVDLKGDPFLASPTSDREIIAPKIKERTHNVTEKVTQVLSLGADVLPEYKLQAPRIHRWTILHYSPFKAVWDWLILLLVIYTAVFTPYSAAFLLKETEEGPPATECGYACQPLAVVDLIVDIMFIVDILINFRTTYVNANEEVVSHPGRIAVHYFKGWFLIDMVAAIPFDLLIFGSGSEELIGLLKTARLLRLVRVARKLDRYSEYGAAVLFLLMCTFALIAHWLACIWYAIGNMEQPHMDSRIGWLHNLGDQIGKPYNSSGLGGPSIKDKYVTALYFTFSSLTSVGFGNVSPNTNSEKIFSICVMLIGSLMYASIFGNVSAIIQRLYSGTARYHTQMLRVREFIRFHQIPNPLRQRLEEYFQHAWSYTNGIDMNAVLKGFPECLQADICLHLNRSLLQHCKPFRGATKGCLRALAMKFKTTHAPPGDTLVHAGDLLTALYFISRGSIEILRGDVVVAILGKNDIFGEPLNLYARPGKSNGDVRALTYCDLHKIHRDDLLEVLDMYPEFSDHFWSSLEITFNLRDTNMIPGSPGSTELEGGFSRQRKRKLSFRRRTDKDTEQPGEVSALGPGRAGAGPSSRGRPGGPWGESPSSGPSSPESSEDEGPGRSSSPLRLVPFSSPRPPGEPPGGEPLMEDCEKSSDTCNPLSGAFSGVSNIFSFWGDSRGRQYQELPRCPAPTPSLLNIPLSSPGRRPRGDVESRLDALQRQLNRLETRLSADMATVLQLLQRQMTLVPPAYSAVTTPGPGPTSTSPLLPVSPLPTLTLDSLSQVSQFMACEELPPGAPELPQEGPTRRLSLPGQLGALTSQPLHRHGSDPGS
Sequence of Cytochrome P450 2D6 (Homo sapiens) (P10635 whole entry, looked up): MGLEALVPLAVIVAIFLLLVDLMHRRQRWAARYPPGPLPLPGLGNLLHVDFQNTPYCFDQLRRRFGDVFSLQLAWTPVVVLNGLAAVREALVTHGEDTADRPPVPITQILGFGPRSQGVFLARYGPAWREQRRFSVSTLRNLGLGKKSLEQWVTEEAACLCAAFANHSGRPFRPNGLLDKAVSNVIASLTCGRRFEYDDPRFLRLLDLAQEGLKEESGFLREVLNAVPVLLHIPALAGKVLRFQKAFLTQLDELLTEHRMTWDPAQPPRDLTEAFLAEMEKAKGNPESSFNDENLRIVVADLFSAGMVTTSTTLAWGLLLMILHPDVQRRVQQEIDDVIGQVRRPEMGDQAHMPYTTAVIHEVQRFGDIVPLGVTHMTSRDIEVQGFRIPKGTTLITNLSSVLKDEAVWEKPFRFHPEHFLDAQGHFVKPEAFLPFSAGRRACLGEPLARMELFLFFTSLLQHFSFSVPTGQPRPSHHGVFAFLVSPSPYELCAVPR
Sequence of Nuclear receptor subfamily 1 group I member 2 (Homo sapiens) (O75469 whole entry, looked up): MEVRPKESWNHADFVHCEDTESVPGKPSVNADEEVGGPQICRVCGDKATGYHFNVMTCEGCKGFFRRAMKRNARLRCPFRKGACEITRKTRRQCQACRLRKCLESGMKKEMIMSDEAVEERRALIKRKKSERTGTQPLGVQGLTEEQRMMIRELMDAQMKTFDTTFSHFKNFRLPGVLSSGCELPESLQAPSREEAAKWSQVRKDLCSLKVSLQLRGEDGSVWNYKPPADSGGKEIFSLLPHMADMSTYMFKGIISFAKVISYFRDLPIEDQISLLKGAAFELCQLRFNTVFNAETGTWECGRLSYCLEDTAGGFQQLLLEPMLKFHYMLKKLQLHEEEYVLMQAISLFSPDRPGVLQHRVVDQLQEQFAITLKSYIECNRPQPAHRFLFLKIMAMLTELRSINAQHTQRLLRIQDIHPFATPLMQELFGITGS
Sequence of Cytochrome P450 3A4 (Homo sapiens) (P08684 whole entry, looked up): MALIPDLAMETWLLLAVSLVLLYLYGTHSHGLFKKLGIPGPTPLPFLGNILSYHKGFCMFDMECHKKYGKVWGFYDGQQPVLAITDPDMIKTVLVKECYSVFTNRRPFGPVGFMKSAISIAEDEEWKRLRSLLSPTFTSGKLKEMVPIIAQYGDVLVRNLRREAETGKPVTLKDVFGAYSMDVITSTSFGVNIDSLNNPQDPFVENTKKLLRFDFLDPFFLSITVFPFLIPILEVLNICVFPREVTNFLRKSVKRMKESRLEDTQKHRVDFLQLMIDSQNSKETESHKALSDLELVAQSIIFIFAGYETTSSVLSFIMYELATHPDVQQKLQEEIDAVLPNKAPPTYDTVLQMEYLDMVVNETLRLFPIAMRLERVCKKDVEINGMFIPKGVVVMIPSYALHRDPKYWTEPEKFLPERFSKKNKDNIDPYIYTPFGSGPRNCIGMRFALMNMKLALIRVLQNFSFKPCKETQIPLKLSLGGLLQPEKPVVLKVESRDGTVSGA
Sequence of Nuclear receptor subfamily 1 group I member 2 (Rattus norvegicus) (Q9R1A7 whole entry, looked up): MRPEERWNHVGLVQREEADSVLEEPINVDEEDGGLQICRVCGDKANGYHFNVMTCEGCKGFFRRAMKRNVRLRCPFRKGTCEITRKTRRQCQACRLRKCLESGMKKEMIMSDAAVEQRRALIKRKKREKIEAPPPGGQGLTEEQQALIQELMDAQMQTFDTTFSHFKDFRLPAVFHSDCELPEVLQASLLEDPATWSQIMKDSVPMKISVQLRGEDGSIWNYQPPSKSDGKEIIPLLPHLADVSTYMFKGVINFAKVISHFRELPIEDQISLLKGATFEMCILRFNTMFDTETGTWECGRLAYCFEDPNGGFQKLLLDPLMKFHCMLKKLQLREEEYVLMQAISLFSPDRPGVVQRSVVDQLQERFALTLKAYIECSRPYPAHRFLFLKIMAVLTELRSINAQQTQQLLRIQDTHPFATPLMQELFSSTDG

As to `CC[N+](CC)(CC(=O)Nc1c(C)cccc1C)Cc1ccccc1` (tested in a mixture with another compound), the call in [1] was inactive. Besides, the Potency result in assay [2], in [3] and in assay [6] was “inactive” in each case. The figures for the Potency in [4] and in [5] were 0.0262 µM (active) and 52.3 µM (active), respectively.

Consider `CC1=CCC(O)(C(C)C)CC1` (stereo not drawn), for which, in assay [1], the molecule was called inactive. The Potency result in [2], in assay [3], in assay [7], in [4], in assay [5] and in assay [8] was “inactive” throughout. For the same molecule, the Potency entry in assay [9] and in assay [10] was “inactive” each time.

On to `C=CC(C)(CCC=C(C)C)OC(=O)CC` (stereo not drawn), for which the molecule was classed as inactive in assay [1]. The Potency entry in assay [2], in assay [3], in [7] and in assay [4] was “inactive” each time. In addition, the Potency in [5] was 35.6 µM (active); in assay [8], 31.7 µM (active); in assay [10], 28.3 µM (active).

With `Cc1onc(-c2c(Cl)cccc2Cl)c1C(=O)Cl`, the call in assay [1] and in assay [11] was inactive. The Potency entry in assay [7], in assay [4], in assay [6] and in assay [9] was “inactive” in each case. For the same molecule, the results for the Potency in assay [5] and in [8] were 21.9 µM (active) and 17.4 µM (active), respectively.

In the case of `Cc1ncc([C@@H](CCCCCCc2ccc3c(n2)NCCC3)CC(=O)O)cn1`, in [1], the outcome was inactive. Also, the Potency in [2] is 38.6 µM (active). The Potency entry in [7], in assay [4], in assay [5], in assay [6], in assay [9] and in assay [10] was “inactive” throughout.

Take `CCN1CCOCC1`: the result in [1] was inactive. The Potency entry in assay [2], in assay [3], in assay [7], in [9] and in assay [10] was “inactive” throughout. Moreover, the results for the Potency in [4], in assay [5] and in assay [6] were 6.21 µM (active), 22 µM (active) and 39.2 µM (active), respectively.

As for `CCOc1ccc2nc(S(N)(=O)=O)sc2c1`, the molecule was classed as inactive in assay [1]. In addition, the Potency result in [2], in assay [3], in [4], in [5], in assay [9] and in [10] was “inactive” each time.

Regarding `Cc1coc2ccccc2c1=O`, in assay [1], the result was inactive. Also, the Potency entry in [2], in assay [3], in [7], in assay [4], in assay [5] and in [8] was “inactive” each time. For the same molecule, the Potency result in assay [9] and in assay [10] was “inactive” each time. Moreover, the Potency in assay [6] is 15.5 µM (active).

As to `Cc1ccc(C(=O)c2ccc(CC(=O)O)n2C)cc1`, the outcome in assay [1] was inactive. Moreover, the Potency result in assay [2], in assay [3], in [13], in assay [14], in assay [4] and in assay [5] was “inactive” in each case. The Potency entry in assay [6], in assay [9] and in [10] was “inactive” throughout. Moreover, the max activation in assay [12] is -1.99%.

As for `CC(C)C(=O)OC(=O)C(C)C`, the molecule was classed as inactive in assay [1]. Also, the Potency result in assay [2], in assay [3], in [7], in assay [5], in assay [8] and in assay [6] was “inactive” in each case. Also, the Potency result in [10] was “inactive”.

For the molecule `CCC(C)(CCCC(C)C)OC(C)=O` (stereo not drawn), the molecule was called inactive in [1]. For the same molecule, the Potency result in assay [2], in [3], in [7], in assay [4], in assay [8] and in assay [6] was “inactive” throughout. Further, the Potency entry in assay [9] and in assay [10] was “inactive” throughout.

With `CC1(C)OC[C@@H](COC(=O)CCc2ccc(OC[C@@H](O)CNCCNC(=O)N3CCOCC3)cc2)O1`, in [1], the molecule was called inactive. For the same molecule, the Potency entry in assay [2], in [3], in assay [7], in assay [4], in assay [5] and in [8] was “inactive” each time. Also, the Potency result in assay [6], in assay [9] and in [10] was “inactive” each time.
